Among the test systems are NCI-H23 lung; NCI-H226 lung; NCI-H322M lung; HOP-62 NSCLC; NCI-H460 lung; HOP-92 NSCLC; NCI-H522 lung; A549/ATCC NSCLC; 786-0 renal; COLO 205 colon.
What all share (assay): NCI-60 one-dose screen, 48 h (100 = growth as untreated, 0 = no growth, -100 = all killed)
Common to all, as to conditions: 10 µM unless noted

The source of these data is PubChem BioAssay (NCI).

This is part of a sample that, as a whole, favours compounds with a hit. Of some 83,000 tested, about 20% had one in any assay.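 Step 1: grow cells in 96-well plates. Step 2: add test compound at a single concentration. Step 3: incubate 48 h. Step 4: record percent growth.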 Values without a mark were called inactive. Activity calls are given as the source filed them. The calls were made as follows: active = growth percent below 10; inactive = the rest.

`C(=C(\C1=NCCN1)n1cnc2ccccc21)/c1cccc2ccccc12`: the growth in the assay with NCI-H23 lung was 90.7%; in the assay with NCI-H226 lung, 76.4%; with NCI-H322M lung, 88.2%; with HOP-62 NSCLC, 88.6%; in the assay on NCI-H460 lung, 101%; with HOP-92 NSCLC it was 8.37% (active). Moreover, the growth with NCI-H522 lung is 79.4%; with A549/ATCC NSCLC, 94%; in the assay with 786-0 renal it was 92.5%; in the assay with COLO 205 colon, 106%.
With `O=C(NNc1nc2cc(F)cc(F)c2n2cccc12)c1ncccn1`, the growth is 11.2% in the assay with NCI-H23 lung; -2.14% (active) with NCI-H226 lung; 25.5% in the assay on NCI-H322M lung; 19.7% with HOP-62 NSCLC; 6% (active) in the assay with NCI-H460 lung; 61.2% in the assay with HOP-92 NSCLC. For the same compound, the growth was -2.87% (active) with NCI-H522 lung, 18.7% in the assay with A549/ATCC NSCLC, 0.547% (active) in the assay with 786-0 renal and 16.9% with COLO 205 colon.
For the compound `C#CCOc1ccc(C(Nc2ccc(OC)cc2)c2nnnn2C2CCCCC2)cc1` (stereo not given), the growth in the assay with NCI-H23 lung was 99.8%; with NCI-H226 lung it was 101%; in the assay on NCI-H322M lung it was 97.3%; with HOP-62 NSCLC, 98.9%; in the assay with NCI-H460 lung, 103%; in the assay on HOP-92 NSCLC, 93.9%. Moreover, the growth is 89.3% in the assay on NCI-H522 lung, 92.2% in the assay on A549/ATCC NSCLC, 95.5% in the assay with 786-0 renal and 106% in the assay with COLO 205 colon.
In the case of `COc1cc2cc(Oc3ccc(NC(=O)Nc4cccc(C(F)(F)F)c4)cc3)c(C)nc2cc1OCCN(C)C`, the growth in the assay with NCI-H23 lung was 91.2%; in the assay with NCI-H226 lung, 104%; in the assay with NCI-H322M lung it was 117%; in the assay with HOP-62 NSCLC it was 105%; in the assay with NCI-H460 lung, 99.9%; in the assay on HOP-92 NSCLC, 74.7%. Besides, the growth in the assay with NCI-H522 lung is 102%; in the assay on A549/ATCC NSCLC it was 96.7%; in the assay with 786-0 renal, 88.7%; in the assay with COLO 205 colon, 98.5%.
With `N/C(=N\OC(=O)CSc1nc2ccccc2s1)c1ccc(Cl)cc1`, the growth with NCI-H23 lung was 97.7%; in the assay on NCI-H226 lung, 98%; with NCI-H322M lung, 101%; with HOP-62 NSCLC, 88.2%; with NCI-H460 lung, 108%; with HOP-92 NSCLC it was 98%. The growth is 95% in the assay with NCI-H522 lung, 103% with A549/ATCC NSCLC, 102% with 786-0 renal and 106% in the assay with COLO 205 colon.
As to `COc1cc(C(=O)c2cc(C(C)=O)c3c4ccccc4ccn23)cc(OC)c1OC`, the growth with NCI-H23 lung was 64.4%; with NCI-H226 lung it was 66.8%; with NCI-H322M lung it was 74.8%; in the assay with HOP-62 NSCLC, 56%; with NCI-H460 lung it was 45.1%; with HOP-92 NSCLC, 26.8%. For the same compound, the growth was 52% in the assay on NCI-H522 lung, 61.1% in the assay with A549/ATCC NSCLC, 70.1% in the assay on 786-0 renal and 38.6% in the assay with COLO 205 colon.
`C/C(=C(/c1ccc(O)cc1)c1ccc(OCCN2CCCC2)cc1)c1ccc(Cl)cc1`: the growth in the assay with NCI-H23 lung is 46.8%; in the assay on NCI-H226 lung it was 72.3%; with NCI-H322M lung, 53.8%; in the assay with HOP-62 NSCLC, 63.1%; with NCI-H460 lung, -1.6% (active); with HOP-92 NSCLC, 50.3%. In addition, the growth in the assay with NCI-H522 lung was 61.1%; in the assay with A549/ATCC NSCLC, 47.6%; in the assay on 786-0 renal, 45.7%; in the assay with COLO 205 colon it was -86.6% (active).
As for `COc1cc(CNC(=O)Cc2ccccc2[N+](=O)[O-])ccc1OCC(=O)NO`, the growth in the assay with NCI-H23 lung was 102%; with NCI-H226 lung it was 100%; in the assay on NCI-H322M lung, 107%; in the assay with HOP-62 NSCLC it was 102%; with NCI-H460 lung it was 114%; in the assay on HOP-92 NSCLC it was 101%. The growth in the assay with NCI-H522 lung is 102%; in the assay with A549/ATCC NSCLC, 106%; in the assay with 786-0 renal it was 106%; with COLO 205 colon, 104%.
`NS(=O)(=O)Oc1ccc2nc(Nc3ccc(F)c(F)c3)ccc2c1`: the growth with NCI-H23 lung is 96.3%; in the assay with NCI-H226 lung, 90.5%; in the assay with NCI-H322M lung, 92.9%; in the assay with HOP-62 NSCLC, 99.4%; in the assay with NCI-H460 lung it was 98.1%; with HOP-92 NSCLC, 115%. For the same compound, the growth with NCI-H522 lung was 91.4%; in the assay on A549/ATCC NSCLC it was 79.6%; with 786-0 renal, 89.6%; in the assay on COLO 205 colon it was 93.8%.
`C=C1C(=O)O[C@@H]2C[C@@H](C)/C=C\C(=O)[C@](C)(OC(C)=O)C[C@H](OC(=O)/C(C)=C\C)[C@@H]12`: the growth with NCI-H23 lung is -13.9% (active); with NCI-H226 lung, -43.4% (active); in the assay with NCI-H322M lung, 88%; in the assay on HOP-62 NSCLC, 74.6%; in the assay on NCI-H460 lung it was 20%; in the assay on HOP-92 NSCLC, -35.6% (active). Further, the growth is -82.4% (active) in the assay on NCI-H522 lung, 72.9% with A549/ATCC NSCLC, -62.8% (active) with 786-0 renal and -78.3% (active) in the assay on COLO 205 colon.
As for `C/C(=C(/C)C1CC1CCN(C(=O)c1ccccn1)S(=O)(=O)c1ccc(C)cc1)C1CCCCC1` (stereo not given), the growth with NCI-H23 lung was 84.2%; with NCI-H226 lung it was 97%; with NCI-H322M lung, 105%; with HOP-62 NSCLC it was 102%; in the assay on NCI-H460 lung it was 100%; in the assay on HOP-92 NSCLC, 104%. Also, the growth was 85.1% with NCI-H522 lung, 97% in the assay with A549/ATCC NSCLC, 95.5% in the assay on 786-0 renal and 108% in the assay on COLO 205 colon.
With `O=C(/C=C1\C=CN(CCCCCCF)c2ccccc21)n1ccc2ccccc21`, the growth was 89.5% in the assay on NCI-H23 lung; 48.4% in the assay with NCI-H226 lung; 96.6% in the assay with NCI-H322M lung; 85.8% in the assay with HOP-62 NSCLC; 110% in the assay on NCI-H460 lung; 70.3% in the assay with HOP-92 NSCLC. Besides, the growth in the assay with NCI-H522 lung was 86.4%; in the assay with A549/ATCC NSCLC, 102%; in the assay on 786-0 renal, 111%; in the assay with COLO 205 colon, 103%.
In the case of `Nc1n[nH]c2cccc(C#Cc3cccc(NC(=O)c4cccc(OC(F)(F)F)c4)c3)c12`, the growth is 35.1% with NCI-H23 lung; 46.8% with NCI-H226 lung; 77.3% in the assay with NCI-H322M lung; 59.4% with HOP-62 NSCLC; 58.1% with NCI-H460 lung; -9.3% (active) with HOP-92 NSCLC. Also, the growth in the assay with NCI-H522 lung was 49.2%; in the assay with A549/ATCC NSCLC, 71.4%; in the assay with 786-0 renal it was 65.3%; in the assay with COLO 205 colon, 49%.
